ELG1 repair inh: qHTS screen for small molecules that inhibit ELG1-dependent DNA repair in human embryonic kidney (HEK293T) cells expressing luciferase-tagged ELG1; HEK293T ELG1-luciferase reporter, luminescence, 16 h; DNA damage induced by 5-fluorouridine; Potency, µM (highest dose often 46.1 µM), inactives show top-dose activity change, negative = inhibition, most hits filed as inhibitors; actives 2.3% (n = 330,000); AID 504467, 2011; also: % is scaled to controls: 0 for no effect and ±100 for the full control effect; nearly all actives have a fitted effect of over 55% in size
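5-Fluorouridine DNA damage + compound/DMSO, 2,000 cells/well, 16 h, 37 °C/5% CO2. ONE-Glo, 30 min RT, luminescence. Readout = decrease in reporter signal.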
FLuc modulator: qHTS profiling assay for firefly luciferase inhibitor/activator using purifed enzyme and Km concentrations of substrates (counterscreen for miR-21 project). actives 6.9% (n = 360,000). purified FLuc, Km substrates, luminescence inhibition. Potency, µM (doses to about 57.5 µM), without a hit: at the highest dose activity change, negative = inhibition, usual class: inhibitors;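 also: plate controls were vehicle for no effect and reference inhibitor for full effect; nearly all actives have a fitted effect of over 55% in size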
Target sequence (P08659 whole entry, looked up): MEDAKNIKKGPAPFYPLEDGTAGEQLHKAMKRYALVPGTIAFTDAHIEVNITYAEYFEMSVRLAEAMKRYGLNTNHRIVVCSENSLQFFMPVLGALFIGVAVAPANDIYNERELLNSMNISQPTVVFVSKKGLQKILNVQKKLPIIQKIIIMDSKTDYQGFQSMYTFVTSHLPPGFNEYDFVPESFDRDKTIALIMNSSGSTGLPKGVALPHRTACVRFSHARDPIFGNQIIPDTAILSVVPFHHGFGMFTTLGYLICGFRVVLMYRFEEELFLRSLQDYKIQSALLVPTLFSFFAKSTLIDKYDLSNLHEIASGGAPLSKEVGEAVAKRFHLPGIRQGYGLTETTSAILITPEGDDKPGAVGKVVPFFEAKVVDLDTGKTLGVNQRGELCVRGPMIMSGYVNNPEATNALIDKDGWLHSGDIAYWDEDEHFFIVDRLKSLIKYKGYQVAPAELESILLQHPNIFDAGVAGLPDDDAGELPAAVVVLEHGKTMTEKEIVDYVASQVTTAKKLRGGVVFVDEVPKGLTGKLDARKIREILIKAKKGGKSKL
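Purified P. pyralis luciferase (10nM final) with 10uM D-luciferin and 10uM ATP (Km levels) in 50mM Tris acetate pH 7.5, 10mM Mg acetate, 0.01% Tween-20, 0.05% BSA; qHTS 6-point titration, ~60 µM downward; luminescence read.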
SMN2 splice enh: qHTS Assay for Enhancers of SMN2 Splice Variant Expression; HEK293 SMN2-luciferase splicing reporter, luminescence, 30-36 h; Potency, µM (highest dose often 46.1 µM), for inactives: at the top dose activity change, positive = activation, actives largely listed as activators; actives 2.8% (n = 210,000); AID 1458, 2008; also: % of control where 0% means no effect; nearly all actives have a fitted effect of over 55% in size
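HEK293 cells carry an SMN2 […]–luciferase reporter in which exon 7 inclusion puts luciferase in frame. Cells were plated 10-12 h before compound addition, then incubated 30-36 h at 37C. ONE-Glo luminescence was read; sodium butyrate at 4.5 mM final served as control.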
NPC1 promoter act: qHTS Assay for NPC1 Promoter Activators; actives 2.4% (n = 320,000); Huh7 NPC1 promoter luciferase reporter, 24 h; Potency, µM (series often up to 9.22 µM), for inactives: top-dose activation, most hits filed as activators; also: % of control where 0% means no effect; nearly all actives have a fitted effect of over 60% in size
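Luciferase expression driven by the NPC1 promoter was measured in stably transfected Huh7 cells after a 24 h compound incubation, using a luciferase reagent and a luminescence read.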
ELG1 genotox: qHTS screen for small molecules that induce genotoxicity in human embryonic kidney (HEK293T) cells expressing luciferase-tagged ELG1; Potency, µM (top dose mostly 46 µM), for the others: top-dose activity change, positive = activation, actives largely listed as activators; HEK293T ELG1-luciferase reporter, luminescence, 16 h; actives 1.3% (n = 330,000); AID 504466, 2011; also: % of control where 0% means no effect; nearly all actives have a fitted effect of over 60% in size
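HEK293T cells expressing luciferase-tagged ELG1 were exposed to compound or DMSO vehicle for 16 hr at 37 °C and 5% CO2. Luciferase activity was then measured with ONE-Glo after 30 min at room temperature.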
Rab9 prom act: qHTS Assay for Rab9 Promoter Activators; Huh7 Rab9 promoter-luciferase reporter, luminescence, 24 h; actives 2.8% (n = 320,000); Potency, µM (top dose mostly 9.22 µM), inactives show at the highest dose activation, negative = inhibition, most hits filed as activators; also: % of control where 0% means no effect; nearly all actives have a fitted effect of over 60% in size
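Cells were plated at 1500 per well in reduced-serum medium with 10% FBS and left 2 h. Compound in DMSO was then added for 24 h at 37 °C. Reporter signal was read by luminescence after 10 min with luciferase detection reagent.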
* = called active by the depositor; ? = inconclusive; . = no result given; [ ] = dose if it differs, or a comment. This is a sample that favours compounds with a hit; in the whole collection about 9.3% have one here. Calls follow the shape of the dose curve; as a rule, active = well fitted curve in the direction sought with a large enough effect; inconclusive = small, poorly fitted or top-dose-only effect, or another doubt; inactive = no such curve, though single readings can be large; an effect the other way counts as inactive or inconclusive. Potency is read from the fitted curve at half-maximal effect.

SMILES	ELG1 repair inh	FLuc modulator	SMN2 splice enh	NPC1 promoter act	ELG1 genotox	Rab9 prom act
CCCCS/C(N)=N/N=C/c1cc(C)ccc1O	?	17µM*	15%	18%	?	5%
N#Cc1ccccc1NC(=O)C(=O)NCCc1csc(-c2ccc(F)cc2)n1	.	-1%	.	-4%	.	-5%
O=C1NC(=S)S/C1=C\c1coc2ccc(O)cc2c1=O	?	19µM*	.	14%	10%	9%
COc1ccc(N(Cc2ccccc2)C(=O)OC(C)(C)C)c(C(=O)N(C)OC)c1	6%	.	.	.	0%	.
COC(CN(C)C(=O)C1CCC(CNS(=O)(=O)c2ccccc2)CC1)OC (stereo unspecified)	-21%	0%	.	-1%	-2%	6%
CC(C)CNC(=S)N1CCC(NC(=O)C23CC4CC(CC(C4)C2)C3)CC1	-29%	1%	-32%	-2%	-1%	-7%
Cc1ccccc1NC(=O)c1cccc(S(=O)(=O)Oc2ccc([N+](=O)[O-])cc2)c1	9%	-1%	-12%	4%	0%	2%
CCOC(=O)N1CCN(Cc2nc3cc(NC(=O)CC)ccc3n2C(C)C)CC1	.	-1%	.	.	.	.
O=C(COc1ccccc1)Nc1cccc(S(=O)(=O)N2CCCC2)c1	2%	-1%	.	7%	-3%	5%
O=c1oc(-c2ccccc2[N+](=O)[O-])nc2ccccc12	?	4%	33%	0%	-4%	-1%
Cc1ccc(Cc2cnc(NC(=O)c3cccs3)s2)cc1	?	2.7µM*	14µM*	2.8µM*	-1%	?
CCN(CC)C(=O)c1ccc(N)cc1	14%	-2%	2%	-2%	0%	4%
O=c1c2ccccc2nc(N/N=C/c2ccc(O)cc2)n1O	?	2.4µM*	13%	0%	-1%	0%
CCN(CC)S(=O)(=O)c1cc(C(=O)Nc2ccccc2C(=O)O)ccc1OC	?	6µM*	10%	16%	5%	0%
Nc1ccc(Cc2ccc(N)c(O)c2)cc1O	9.2µM*	19µM*	5%	0%	-13%	?
O=C(NC(Cc1ccccc1)C(=O)O)c1ccccc1 (stereo unspecified)	0%	-11%	-11%	-3%	0%	2%
Cc1sc2ncnc(N=Nc3c(O)[nH]c4ccccc34)c2c1C	-27%	0.85µM*	-13%	16%	3%	?
O=C(COc1ccc2oc(-c3ccccc3)cc(=O)c2c1)NCc1ccco1	?	2.4µM*	-27%	6%	16%	?
Cc1nnc(SCCn2c(N3CCC(Cc4ccccc4)CC3)nc3c2c(=O)[nH]c(=O)n3C)s1	9.2µM*	-1%	.	-1%	-9%	-5%
CCc1ccc(NC(=O)C2CCN(S(=O)(=O)c3ccc4c(c3)CC(C)N4C(C)=O)CC2)cc1 (stereo unspecified)	7.3µM*	5%	.	-7%	-11%	-20%
COc1cccc(/C=N/NC(=O)N/N=C/c2cccc(OC)c2O)c1O	?	4.3µM*	.	-2%	-7%	-3%
COc1ccc(-c2ccc(-c3nnc(-c4ccncc4)o3)cc2)cc1	?	?	-23%	20%	4%	20%
Cc1nnc(CN(C)C(=O)c2cc(COc3ccc(F)cc3Cl)on2)o1	?	12µM*	.	2.5µM*	?	2.8µM*
CCOC(=O)N1CCN(CC(=O)Nc2c(C(=O)OC)[nH]c3ccc(Cl)cc23)CC1	?	2%	-46%	0%	-27%	-13%
